Results taken from PubChem BioAssay (NCI).
Compounds without any hit were thinned out: in the full panel of roughly 79,000, 15% have a hit. Activity calls are given as the source filed them. Rule as the data show it: active = growth inhibition above about 70%; inactive = the rest.

How the values were obtained:
[1] = NCI Yeast Anticancer Drug Screen. Data for the wt1 strain (AID 149);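 also: 0% = growth of vehicle-treated wt1 cultures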; conditions: S. cerevisiae wt1 strain (SPY 50644) growth inhibition, hits give high values
Summary of the method: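 Yeast wt1 strain exposed to compounds; growth inhibition measured relative to vehicle-treated controls.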

[2] = NCI Yeast Anticancer Drug Screen. Data for the rad50EPP+ strain (AID 151);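 also: 0% = growth of vehicle-treated control cultures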; conditions: S. cerevisiae rad50 mutant strain, hits give high values
Summary of the method: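 Growth inhibition read against vehicle controls in rad50EPP+ yeast, a strain altered in DNA damage repair, after compound exposure.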

[3] = NCI Yeast Anticancer Drug Screen. Data for the rad50 strain (AID 155);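 also: 0% = growth of vehicle-only cultures of the same strain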; conditions: S. cerevisiae rad50 strain growth inhibition, hits give high values
Summary of the method: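 Yeast carrying a defined DNA repair defect were exposed to test compounds, and growth was compared with vehicle-treated controls to give percent inhibition.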

[4] = NCI Yeast Anticancer Drug Screen. Data for the mec2-1 strain (AID 157); conditions: S. cerevisiae mec2-1 strain, hits give high values
Summary of the method: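 Yeast mec2-1 mutant treated with compound. Readout: growth inhibition vs vehicle controls.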

[5] = NCI Yeast Anticancer Drug Screen. Data for the rad14 strain (AID 159);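 also: 0% = growth of vehicle-treated control cultures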; conditions: S. cerevisiae rad14 strain growth inhibition, hits give high values
Summary of the method: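 Yeast cells carrying a defined DNA-repair defect were exposed to compounds, and growth inhibition was calculated relative to vehicle-treated control cultures.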

[6] = NCI Yeast Anticancer Drug Screen. Data for the sgs1 mgt1 strain (AID 161);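 also: 0% = growth of cultures given vehicle only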; conditions: S. cerevisiae sgs1 mgt1 strain, hits give high values
Summary of the method: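 Mutant yeast exposed to compound; growth scored against vehicle-only wells.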

[7] = NCI Yeast Anticancer Drug Screen. Data for the CLN2oe strain (AID 163);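 also: 0% = growth of vehicle-only control cultures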; conditions: S. cerevisiae CLN2oe strain, hits give high values
Summary of the method: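 Read-out: yeast growth inhibition, expressed relative to vehicle-only controls. The strain bears an engineered cell-cycle alteration.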

[8] = NCI Yeast Anticancer Drug Screen. Data for the cln2 rad14 strain (AID 165);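 also: 0% = growth equal to vehicle treated cultures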; conditions: S. cerevisiae cln2 rad14 strain, hits give high values
Summary of the method: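 cln2 rad14 yeast strain; compound exposure; growth inhibition read vs vehicle controls.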

[9] = NCI Yeast Anticancer Drug Screen. Data for the bub3 strain (AID 167); conditions: S. cerevisiae bub3 mutant strain, hits give high values
Summary of the method: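 Compounds were applied to a genetically altered yeast strain carrying a cell-cycle control defect. Growth inhibition was scored against vehicle-treated controls.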

[10] = NCI Yeast Anticancer Drug Screen. Data for the mlh1 strain (AID 171);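 also: 0% = growth of vehicle-treated control cultures of the same strain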; conditions: S. cerevisiae mlh1 strain growth inhibition, hits give high values
Summary of the method: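 Read-out: growth inhibition versus vehicle controls. Strain: engineered yeast with a defined DNA repair or cell cycle defect, compound-treated.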

[11] = NCI Yeast Anticancer Drug Screen. Data for the sgs1 strain (AID 173);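 also: 0% = growth of vehicle-only control cultures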; conditions: S. cerevisiae sgs1 mutant, hits give high values
Summary of the method: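 Read-out: yeast growth inhibition relative to vehicle controls, following compound exposure of a strain with a defined DNA repair/cell cycle alteration.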

[12] = NCI Yeast Anticancer Drug Screen. Data for the mlh1 rad18 strain (AID 175); conditions: S. cerevisiae mlh1 rad18 strain growth inhibition, hits give high values
Summary of the method: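 Yeast w/ defined DNA-repair lesions; compound exposure; growth vs vehicle controls → % inhibition.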

[13] = NCI Yeast Anticancer Drug Screen. Data for the rad18 strain (AID 177); conditions: S. cerevisiae rad18 mutant growth inhibition, hits give high values
Summary of the method: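 Readout: growth inhibition vs vehicle controls. Cells: genetically altered yeast strain, DNA repair defect.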

[14] = NCI Yeast Anticancer Drug Screen. Data for the mgt1 strain (AID 153); conditions: S. cerevisiae mgt1 mutant growth inhibition, hits give high values
Summary of the method: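 mgt1 yeast grown with test compound; read-out is growth inhibition versus vehicle-treated cultures.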

[15] = NCI Yeast Anticancer Drug Screen. Data for the wt2 strain (AID 169);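 also: 0% = growth of vehicle-treated yeast cultures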; conditions: S. cerevisiae wt2 strain growth inhibition, hits give high values
Summary of the method: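 Read-out: growth inhibition versus vehicle-treated control cultures after compound exposure of the yeast strain.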

[16] = at 5.0 µM (retest, dose inferred, filed as 0.5)
[17] = at 50.0 µM (retest, dose inferred, filed as 5.0)

Measured: growth inhibition

C[n+]1c(-c2ccc(/C=N/NC(=O)c3ccc(C(=O)N/N=C/c4ccc(-c5cn6ccccc6[n+]5C)cc4)cc3)cc2)cn2ccccc21
inactive: [1]; at 1.2 µM 9% | [1]; at 3.7 µM 16% | [1]; at 11.0 µM 26% | [1]; at 33.0 µM 25% | [1]; at 100.0 µM 25% | [2]; at 1.2 µM 69% | [3]; at 1.2 µM 6% | [3]; at 3.7 µM 10% | [3]; [16] 15% | [3]; at 11.0 µM 16% | [3]; at 33.0 µM 55% | [4]; at 1.2 µM 7% | [4]; at 3.7 µM 13% | [4]; [16] -7% | [4]; at 11.0 µM 23% | [4]; at 33.0 µM 41% | [4]; [17] 63% | [4]; at 50.0 µM 49.4% | [5]; at 1.2 µM -1% | [5]; at 3.7 µM 3% | [5]; at 11.0 µM 15% | [5]; at 33.0 µM 66% | [5]; at 100.0 µM 60% | [6]; [16] 24% | [6]; [17] 62% | [7]; at 1.2 µM -2% | [7]; at 3.7 µM 0% | [7]; at 11.0 µM 13% | [7]; at 33.0 µM 30% | [7]; at 100.0 µM 38% | [8]; [16] 16% | [8]; at 50.0 µM 51.4% | [9]; at 1.2 µM -5% | [9]; at 3.7 µM 2% | [9]; [16] -1% | [9]; at 11.0 µM 13% | [9]; at 50.0 µM 69.7% | [10]; at 1.2 µM 3% | [10]; at 3.7 µM 11% | [10]; at 11.0 µM 37% | [10]; at 33.0 µM 69% | [11]; at 1.2 µM 11% | [11]; at 3.7 µM 22% | [11]; at 11.0 µM 44% | [12]; [16] 50% | [13]; at 1.2 µM 10% | [13]; at 3.7 µM 17% | [13]; at 11.0 µM 55% | [13]; at 33.0 µM 55%
active: [2]; at 3.7 µM 86% | [2]; at 11.0 µM 94% | [2]; at 33.0 µM 94% | [2]; at 100.0 µM 94% | [3]; [17] 92% | [3]; at 50.0 µM 81.2% | [3]; at 100.0 µM 79% | [4]; at 100.0 µM 76% | [6]; at 50.0 µM 70.7% | [8]; [17] 78% | [9]; at 33.0 µM 70% | [9]; [17] 91% | [9]; at 100.0 µM 76% | [10]; at 100.0 µM 84% | [11]; at 33.0 µM 74% | [11]; at 100.0 µM 81% | [12]; [17] 96% | [12]; at 50.0 µM 92% | [13]; at 100.0 µM 70%

Cn1c(-c2ccc(/C=N\N3CCN(/N=C/c4ccc(-c5c[n+]6ccsc6n5C)cc4)CC3)cc2)c[n+]2ccsc12
active: [1]; at 100.0 µM 71% | [2]; at 100.0 µM 78% | [3]; at 100.0 µM 76% | [4]; at 100.0 µM 82% | [7]; at 100.0 µM 76% | [8]; at 50.0 µM 70.5% | [9]; at 100.0 µM 78% | [15]; at 100.0 µM 90% | [10]; at 100.0 µM 74% | [11]; at 100.0 µM 88% | [12]; [17] 73% | [13]; at 100.0 µM 89%
inactive: [1]; at 1.2 µM 5% | [1]; at 3.7 µM 18% | [1]; at 11.0 µM 14% | [1]; at 33.0 µM 17% | [2]; at 1.2 µM 30% | [2]; at 3.7 µM 51% | [2]; at 11.0 µM 49% | [2]; at 33.0 µM 59% | [14]; at 1.2 µM 17% | [14]; at 3.7 µM 27% | [14]; at 11.0 µM 25% | [14]; at 33.0 µM 25% | [14]; at 100.0 µM 69% | [3]; at 1.2 µM 21% | [3]; at 3.7 µM 33% | [3]; [16] 12% | [3]; at 11.0 µM 21% | [3]; at 33.0 µM 11% | [3]; [17] 29% | [3]; at 50.0 µM 18% | [4]; at 1.2 µM 50% | [4]; at 3.7 µM 51% | [4]; [16] 14% | [4]; at 11.0 µM 57% | [4]; at 33.0 µM 41% | [4]; [17] 53% | [4]; at 50.0 µM 30.4% | [5]; at 1.2 µM 16% | [5]; at 3.7 µM 10% | [5]; at 11.0 µM 9% | [5]; at 33.0 µM 14% | [5]; at 100.0 µM 59% | [6]; [16] 18% | [6]; [17] 58% | [6]; at 50.0 µM 25.1% | [7]; at 1.2 µM 40% | [7]; at 3.7 µM 48% | [7]; at 11.0 µM 49% | [7]; at 33.0 µM 52% | [8]; [16] 18% | [8]; [17] 18% | [9]; at 1.2 µM 17% | [9]; at 3.7 µM 26% | [9]; [16] 17% | [9]; at 11.0 µM 25% | [9]; at 33.0 µM 40% | [9]; [17] 35% | [9]; at 50.0 µM 16.4% | [15]; at 1.2 µM -43% | [15]; at 3.7 µM -40% | [15]; at 11.0 µM -31% | [15]; at 33.0 µM 0% | [10]; at 1.2 µM 33% | [10]; at 3.7 µM 32% | [10]; at 11.0 µM 19% | [10]; at 33.0 µM 47% | [11]; at 1.2 µM 29% | [11]; at 3.7 µM 32% | [11]; at 11.0 µM 32% | [11]; at 33.0 µM 46% | [12]; [16] 34% | [12]; at 50.0 µM -10.8% | [13]; at 1.2 µM 19% | [13]; at 3.7 µM 34% | [13]; at 11.0 µM 24% | [13]; at 33.0 µM 62%
